# Source: PubChem (The Scripps Research Institute Molecular Screening Center)
# PAFAH1B3 inh: PAFAH1B3 (human) inhibition | AID 492972 | recombinant PAFAH1B3, FP-rhodamine probe, fluorescence polarization | Q15102 | inhibition, % at 3.39 µM | 340,000 compounds, 0.28% hits;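 active means inhibition above the screen-wide average of all tested compounds plus 3 SD, cut at about 25% in these data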;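 further: 0% = enzyme with DMSO only and 100% = wells lacking PAFAH1B3 protein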
# CTSL1 counter: blocks F. hepatica cathepsin L1 in PFM18AAP counter-screen; inhibition, % at 5.96 µM; AID 1906; 300,000 compounds, 0.49% hits; recombinant F. hepatica cathepsin L1, Z-Leu-Arg-MCA fluorescence;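 active means inhibition above the mean of all tested compounds plus 3 SD, set per screening campaign, cut at about 17% in these data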;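 further: 0% = plate median of test compound wells and 100% = 1 µM Z-Phe-Ala-diazomethylketone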
# PP5 primary: blocks human protein phosphatase 5 activity | purified PP5c, OMFP substrate fluorescence | 320,000 compounds, 0.18% hits | inhibition, % at 6.7 µM;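 active means inhibition above the campaign's mean inhibition across all tested compounds plus 3 SD, cut at about 9.5% in these data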;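 further: 0% = DMSO only and 100% = 100 µM cantharidin control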
# pPAFAH FP inh: inhibitors of human plasma PAF acetylhydrolase (pPAFAH); 330,000 compounds, 1.5% hits; inhibition, % at 3.39 µM; recombinant pPAFAH, FP-rhodamine probe fluorescence polarization; Q13093;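 active means inhibition above the mean inhibition across the screen plus 3 SD, cut at about 25% in these data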;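 further: inhibitors block binding of the rhodamine activity-based probe so polarization drops; 0% = enzyme with DMSO and 100% = wells lacking pPAFAH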
# Target sequence (Q13093 whole entry, looked up): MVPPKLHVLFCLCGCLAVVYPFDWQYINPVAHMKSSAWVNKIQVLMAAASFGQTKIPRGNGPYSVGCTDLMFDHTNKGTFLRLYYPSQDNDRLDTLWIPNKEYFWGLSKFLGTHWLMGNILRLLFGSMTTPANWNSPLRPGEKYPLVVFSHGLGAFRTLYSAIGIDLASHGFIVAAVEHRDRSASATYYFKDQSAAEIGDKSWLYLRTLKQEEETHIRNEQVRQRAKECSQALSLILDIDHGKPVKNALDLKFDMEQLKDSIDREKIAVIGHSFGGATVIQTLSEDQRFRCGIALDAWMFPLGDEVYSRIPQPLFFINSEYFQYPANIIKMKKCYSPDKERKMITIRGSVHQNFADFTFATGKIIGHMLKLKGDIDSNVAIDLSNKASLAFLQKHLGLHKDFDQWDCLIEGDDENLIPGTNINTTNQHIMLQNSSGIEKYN
# PAFAH1B2 inh: PAFAH1B2 (human) inhibition. P68402. recombinant PAFAH1B2, FP-rhodamine activity probe, fluorescence polarization. inhibition, % at 3.39 µM. 340,000 compounds, 1.2% hits. AID 492953;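 active means inhibition above the mean of all tested compounds plus 3 SD, cut at about 24% in these data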;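 further: 0% = enzyme with DMSO and 100% = wells lacking PAFAH1B2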
# PAFAH2 FP inh: inhibitors of human PAFAH2; 340,000 compounds, 0.99% hits; inhibition, % at 3.39 µM; recombinant PAFAH2, FP-rhodamine activity probe, fluorescence polarization; Q99487;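 active means inhibition above the mean over all tested compounds plus 3 SD, cut at about 30% in these data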;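 further: inhibitors block probe labeling of enzyme so polarization drops; 0% = enzyme with DMSO and 100% = wells lacking PAFAH2 protein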
# PAFAH2 confirm: confirmation of human PAFAH2 inhibitors | shares compounds with PAFAH2 FP inh | recombinant PAFAH2, FP-rhodamine activity probe, fluorescence polarization | inhibition, % at 3.39 µM | 2,300 compounds, 65% hits | AID 493030;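 active means mean inhibition over three repeats above a set limit taken from the earlier primary screen, cut at about 30% in these data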;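 further: inhibitor blocks binding of rhodamine activity probe so polarization falls; 0% = enzyme with DMSO and 100% = wells lacking PAFAH2 protein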
# Starred values were filed as active, the others as inactive; · = no result given. Only some compounds are listed: those with a hit (about 3% of all), similar ones and a draw of the others.
SMILES,PAFAH1B3 inh,CTSL1 counter,PP5 primary,pPAFAH FP inh,PAFAH1B2 inh,PAFAH2 FP inh,PAFAH2 confirm
O=C(CCCN1C(=O)c2cccc3cccc(c23)C1=O)NCc1cccnc1,4.6,1.2,0.5,-1.6,1.7,0.7,·
C[C@@H]1C(=O)O[C@H](C)[C@H]1C[C@@H](O)[C@](C)(O)C1CC[C@@]2(O)C3=CC(=O)[C@@H]4C[C@@H](O)[C@@H](O)C[C@]4(C)C3CC[C@]12C (some centres not stated),10.2,·,·,0.4,-3.2,5.4,·
O=C(COC(=O)C1CC1)Nc1ccc(OC(F)F)cc1,9.2,-6.2,0.3,12.6,0.9,54.5*,45.6*
Cc1ccc2nc(-c3ccc(Br)o3)oc(=O)c2c1,7.4,-0.3,1.8,3.3,-3.6,65.8*,65.7*
Cc1ccc(C(=O)O/N=C(\N)Cc2cccc3ccccc23)cc1,-5.2,-2.8,3.1,9.9,-2.1,66.6*,73.5*
COc1ccc(-c2c(=O)n(OCc3nc4ccccc4[nH]3)c3ccccc3[n+]2[O-])cc1,-2.2,-3.1,0.3,-2.1,4.4,-1.0,·
O=C(COC(=O)c1ccc(NS(=O)(=O)c2cccs2)cc1O)NC1CCCCC1,12.4,1.5,3.2,17.6,7.9,33.5*,16.9
CCOc1ccc(C(=O)OCC(=O)Nc2ccc(SC(F)F)cc2)cc1OCC,-2.0,3.0,1.1,10.9,-0.2,80.1*,77.1*
COc1ccc(/C=C/C(=O)OCC(=O)NCCC2=CCCCC2)cc1OC,-1.7,-0.4,-2.1,5.5,-1.7,65.1*,50.3*
CCOc1ccc(CN(C(=O)c2cc(=O)c3cc(C)cc(C)c3o2)C2CCS(=O)(=O)C2)cc1 (configuration not stated),-4.4,-2.4,3.5,-3.1,2.5,6.7,·
O=c1cc(SCc2ccccc2)nc[nH]1,8.0,·,·,·,4.8,-1.1,·
CC(=O)c1cc(CN2CCC(n3nccc3NC(=O)c3ccccc3)CC2)cs1,5.3,0.0,1.3,1.9,5.5,5.1,·
COc1cc(/C=C/C(=O)OCC(=O)c2ccc(S(=O)(=O)N3CCCCC3)cc2)cc(OC)c1OC,-1.1,·,·,·,2.0,3.7,·
O=C(NC(=S)NNC(=O)c1ccccc1O)c1cccc([N+](=O)[O-])c1,18.6,5.1,-0.5,16.7,10.0,42.0*,26.9
COc1ccccc1CNS(=O)(=O)c1ccc(-n2cccn2)cc1,7.2,-2.9,-0.7,4.2,-1.6,2.2,·
O=C1NN(c2ccccc2)C(=O)/C1=C/c1ccc(-c2ccc(C(=O)O)cc2)o1,12.0,6.5,1.9,19.8,8.2,31.2*,13.5
Cc1nnc(SC(C)C(=O)Nc2ccc(N3CCOCC3)cc2)n1Cc1ccccc1 (configuration not stated),-2.8,·,·,·,-1.4,-3.2,·
Cc1c(Cl)cnc(NC(=O)COC(=O)c2cccs2)c1Cl,6.0,·,-1.8,-1.0,-2.2,57.6*,41.1*
COc1ccc(CCN(Cc2ccccn2)C(=S)Nc2ccc(C)cc2)cc1OC,13.0,0.9,1.3,5.5,1.5,6.1,·
O=C(CN1C(=O)NC2(CCCC2)C1=O)NNC(=O)c1ccc(F)cc1,5.2,-6.6,-0.2,2.0,7.8,3.2,·
COc1ccc(C(=O)ON=C2CCN(C)CC2)cc1,0.6,2.5,1.7,3.4,4.6,75.2*,62.6*
O=C(NC1CCCCC1)C1CC(=O)N(Cc2ccccc2)C1 (configuration not stated),-6.6,-0.8,1.9,1.6,-0.2,-2.1,·
Cn1c(CNC(=O)CCNC(=O)c2ccccc2)cc(=O)n(C)c1=O,4.9,-1.4,0.3,2.2,3.6,4.7,·
O=C(COC(=O)/C=C/c1ccccc1)NCc1ccc(Cl)cc1,8.0,-7.5,-0.9,9.3,0.7,33.6*,34.4*
O=c1oc2ccccc2c(Nc2ccc3ccccc3c2)c1[N+](=O)[O-],2.9,-1.3,2.4,18.4,7.1,34.5*,27.7
O=c1c2sccc2[nH]c(=S)n1Cc1ccccc1,4.9,-3.3,4.8,4.4,0.8,62.5*,52.4*
O=C(OCC1COc2ccccc2O1)c1ccccc1F (configuration not stated),3.5,-1.0,0.1,11.8,-1.0,38.6*,23.8
O=C(ON=C1CCN(S(=O)(=O)c2ccccc2)CC1)c1cccc(Cl)c1,9.3,5.5,-0.6,12.5,16.5,82.4*,79.4*
